Reference: the supplement of paper PMC3545927
The list shows a part of the results. The hit rate among all sequences tested is not known here.

B1: HC2166 (peptide)
chain: CAEMVTSTWVAGNASASA
B2: HC813 (peptide)
chain: CACSGGAYDIAGNASASA
B3: HC347 (peptide)
chain: CAVVLLLFAGAGNASASA
B4: HC1028 (peptide)
chain: CALLQTASRQAGNASASA
B5: FS-71 (peptide)
chain: CAPPRRKRRQAGNASASA
B6: FS-604 (peptide)
chain: CALAARKRRQAGNASASA
B7: HC523 (peptide)
chain: CALLADARVCAGNASASA
B8: HC994 (peptide)
chain: CALAALAAYCAGNASASA
B9: FS-1025 (peptide)
chain: CALLARDRRQAGNASASA
B10: HC1604 (peptide)
chain: CAHGLSAFSLAGNASASA
B11: HC2029 (peptide)
chain: CAVVYCSMSYAGNASASA
B12: HC1098 (peptide)
chain: CASTEDLVNLAGNASASA
B13: HC113 (peptide)
chain: CAVVCCEMSYAGNASASA
B14: FS-448 (peptide)
chain: CAKGYRGKRAAGNASASA
B15: FS-578 (peptide)
chain: CAAKQRGKRAAGNASASA
B16: FS-2859 (peptide)
chain: CAEFKRCWKGAGNASASA
B17: FS-348 (peptide)
chain: CALCARPRRSAGNASASA
B18: FS-473 (peptide)
chain: CAPLPRPRRSAGNASASA
B19: FS-1384 (peptide)
chain: CAPRDRPRRSAGNASASA
B20: FS-980 (peptide)
chain: CAATPRPRRSAGNASASA
B21: FS-704 (peptide)
chain: CAQPPRPFRSAGNASASA
B22: HC152 (peptide)
chain: CAEVVTDTWVAGNASASA
B23: HC69 (peptide)
chain: CATTPCHGSWAGNASASA
B24: FS-952 (peptide)
chain: CARLVRPRRSAGNASASA
B25: FS-660 (peptide)
chain: CAGTWRPRRSAGNASASA
B26: HC2403 (peptide)
chain: CAEVPCHRPAAGNASASA
B27: HC2348 (peptide)
chain: CAEVWCHRPSAGNASASA
B28: HC966 (peptide)
chain: CALIRLKPTLAGNASASA

Molecular target: furin, P09958
Test: furin cleavage Z-score vs untreated control; higher = more cleavage, active = 3.5 or more, inactive = 1 or less, 8 variable residues between constant flanks
Experimental: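 Multiplexed peptide-cDNA fusion cleavage assay. 8-mer variable peptides flanked by constant Cys-Ala (N-term) and Ala-Gly-Asn-Ala-Ser-Ala-Ser-Ala (C-term) and conjugated to a cDNA oligonucleotide were bead-immobilised via the N-terminus. They were treated with purified furin at a 1:10 enzyme:substrate ratio in 50 mM HEPES pH 7.5, 1 mM CaCl2, 100 mM NaCl for 7.5, 15 or 30 min. Released cDNA was counted by next-generation sequencing, and log counts versus no-furin controls were lowess-adjusted and converted to robust Z-scores.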

furin, P09958, sequence (P09958 whole entry): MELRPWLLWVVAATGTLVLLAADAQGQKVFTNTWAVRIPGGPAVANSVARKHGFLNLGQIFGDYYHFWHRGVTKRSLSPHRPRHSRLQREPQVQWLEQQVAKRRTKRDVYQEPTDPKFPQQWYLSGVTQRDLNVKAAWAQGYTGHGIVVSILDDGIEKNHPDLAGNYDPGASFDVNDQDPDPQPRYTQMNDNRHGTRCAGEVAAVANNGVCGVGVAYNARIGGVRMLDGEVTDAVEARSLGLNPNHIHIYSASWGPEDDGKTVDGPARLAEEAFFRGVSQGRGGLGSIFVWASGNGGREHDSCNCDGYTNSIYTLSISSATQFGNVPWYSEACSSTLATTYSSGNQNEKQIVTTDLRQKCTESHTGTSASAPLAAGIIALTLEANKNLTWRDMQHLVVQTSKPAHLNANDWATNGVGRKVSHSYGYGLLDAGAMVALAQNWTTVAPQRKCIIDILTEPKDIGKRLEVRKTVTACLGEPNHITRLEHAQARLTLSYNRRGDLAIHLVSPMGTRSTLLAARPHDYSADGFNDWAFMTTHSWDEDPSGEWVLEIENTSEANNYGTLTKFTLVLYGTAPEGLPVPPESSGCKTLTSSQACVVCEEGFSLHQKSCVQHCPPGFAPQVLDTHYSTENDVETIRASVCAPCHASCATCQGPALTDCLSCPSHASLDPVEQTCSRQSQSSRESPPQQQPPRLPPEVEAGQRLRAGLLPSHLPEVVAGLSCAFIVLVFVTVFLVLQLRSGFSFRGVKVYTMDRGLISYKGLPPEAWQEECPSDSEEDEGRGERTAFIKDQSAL

| Sequence | furin cleavage Z-score (7.5 min) | furin cleavage Z-score (15 min) | furin cleavage Z-score (30 min) |
| --- | --- | --- | --- |
| B1 | -0.179 (inactive) | 0.272 (inactive) | -0.181 (inactive) |
| B2 | -0.539 (inactive) | -1.15 (inactive) | 0.556 (inactive) |
| B3 | -2.22 (inactive) | 0.376 (inactive) | -0.682 (inactive) |
| B4 | 0.222 (inactive) | 0.569 (inactive) | 0.432 (inactive) |
| B5 | 8.73 (active) | 9.48 (active) | 8.32 (active) |
| B6 | 12.2 (active) | 12.1 (active) | 10 (active) |
| B7 | 0.91 (inactive) | -0.28 (inactive) | -1.13 (inactive) |
| B8 | 0.554 (inactive) | 1.14 | 0.545 (inactive) |
| B9 | 6.87 (active) | 9.4 (active) | 7.76 (active) |
| B10 | 0.973 (inactive) | 0.919 (inactive) | 1.37 |
| B11 | -0.409 (inactive) | -0.331 (inactive) | 0.819 (inactive) |
| B12 | 0.352 (inactive) | -0.11 (inactive) | -0.537 (inactive) |
| B13 | 1.04 | -0.157 (inactive) | 2.06 |
| B14 | 9.98 (active) | 9.64 (active) | 8.26 (active) |
| B15 | 7.85 (active) | 6.99 (active) | 6.51 (active) |
| B16 | -0.792 (inactive) | 0.463 (inactive) | -0.89 (inactive) |
| B17 | 10.1 (active) | 10.4 (active) | 9.44 (active) |
| B18 | 6.49 (active) | 5.07 (active) | 4.07 (active) |
| B19 | 12.7 (active) | 13.7 (active) | 10.6 (active) |
| B20 | 11.1 (active) | 11.2 (active) | 7.55 (active) |
| B21 | -0.352 (inactive) | 1.58 | -0.0165 (inactive) |
| B22 | -0.985 (inactive) | 0.416 (inactive) | -1.25 (inactive) |
| B23 | 1.47 | 0.142 (inactive) | 1.5 |
| B24 | 13.4 (active) | 14.2 (active) | 10.3 (active) |
| B25 | 10.9 (active) | 11.6 (active) | 7.85 (active) |
| B26 | -1.55 (inactive) | 0.357 (inactive) | -0.33 (inactive) |
| B27 | 0.218 (inactive) | 0.0316 (inactive) | 0.64 (inactive) |
| B28 | -1.19 (inactive) | -1.25 (inactive) | 0.404 (inactive) |
